“And” between values parts separate entries of the source, which are not always exact repeats. Equal values may be shown once. Inconclusive results are not listed. A number with no mark means an inactive call. The source made the active and inactive calls. Calls come from the whole dose curve; as a rule, active = well fitted curve in the direction sought with a large enough effect; inconclusive = small, poorly fitted or top-dose-only effect, or another doubt; inactive = no such curve, though single readings can be large; an effect the other way counts as inactive or inconclusive.
Columns and labels:
[1] = Viability qHTS for spleen associated tyrosine kinase inhibitor (SYKi) naive MV4-11 cells (AID 1963823); note: nearly all actives have a fitted effect of over 40% in size
How it was run: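 Luminescence from CellTiter-Glo, developed 10 min at room temperature, gave viability of MV4-11 cells never exposed to SYK inhibitor. Cells (500/well) had been incubated with compounds for 72 hr under standard culture conditions.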

[2] = Viability qHTS for spleen associated tyrosine kinase inhibitor (SYKi) drug resistant MV4-11 cells (AID 1963824); note: nearly all actives have a fitted effect of over 35% in size
How it was run: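 CellTiter-Glo luminescence, read 10 min after reagent addition, reports viability after a 72 hr compound exposure. Cells are an MV4-11 line made resistant to SYK inhibition, seeded at 500 per well onto compound-containing plates.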

[3] = Quantitative highthroughput screen to assess conditional lethalithy of SEM cells grown in Human Plasma-Like Medium with dialyzed fetal bovine serum (HPLM+ds) (AID 1963882); note: nearly all actives have a fitted effect of over 35% in size; for Viability: series mostly up to about 46 µM
How it was run: (§1)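 Each medium arm—HPLM with 10% dialyzed FBS, or RPMI1640 with 5 mM glucose and 10% untreated or dialyzed FBS—was screened against an 11-point, 3-fold compound titration for 48 h at 37 °C, with CellTiter-Glo luminescence as endpoint.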

[4] = Quantitative highthroughput screen to assess conditional lethalithy of SEM cells grown in RPMI1640 with dialyzed fetal bovine serum (RPMI+ds) (AID 1963884); note: nearly all actives have a fitted effect of over 35% in size;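 for Viability: series mostly up to about 46 µM; 100% = DMSO control wells and 0% = empty wells without cells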
How it was run: as §1

[5] = Cellular viability qHTS for adrenocortical cancer (ACC) cell line SW-13 (AID 1963989); details: SW-13 ACC cells viability, CellTiter-Glo, 48 h; activity (max response): active compounds read low; note: nearly all actives have a fitted effect of over 65% in size;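 for activity (max response): cells grown in serum-free medium with ITS supplement; % is set by controls: 0 for no effect and ±100 for the full control effect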
How it was run: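 SW-13 cells in ITS-supplemented serum-free DMEM were plated overnight, then exposed for 48 h at 37C to compound titrations (up to 46 uM final). Viability was read by CellTiter-Glo luminescence; four-parameter logistic fits gave IC50 and efficacy.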

[6] = Cellular viability qHTS for adrenocortical cancer (ACC) cell line NCI-H295R (AID 1963990); note: nearly all actives have a fitted effect of over 60% in size
How it was run: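 Luminescent ATP read-out (CellTiter-Glo, 20 min RT) after 48 h drug exposure of NCI-H295R cells; a titration up to 46 uM final. Data normalized to doxorubicin (100% inhibition) and DMSO (0%); 4-parameter fit gives IC50, max response.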

[7] = Quantitative highthroughput screen to assess conditional lethalithy of SEM cells grown in RPMI1640 with unreated serum (RPMI+s) (AID 1963883); note: nearly all actives have a fitted effect of over 35% in size;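 for Viability: 100% = DMSO wells and 0% = empty wells without cells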
How it was run: as §1

[8] = Quantitative highthroughput screen to assess conditional lethalithy of P12 Ichikawa cells grown in RPMI1640 with dialyzed fetal bovine serum (RPMI+ds) (AID 1963880); details: Potency: P12-Ichikawa viability; note: nearly all actives have a fitted effect of over 35% in size;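 for Viability: 100% = DMSO wells and 0% = empty wells on each plate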
How it was run: as §1

[9] = Quantitative highthroughput screen to assess conditional lethalithy of P12 Ichikawa cells grown in RPMI1640 with untreated serum (RPMI+s) (AID 1963881); details: Potency: viability; note: nearly all actives have a fitted effect of over 35% in size
How it was run: as §1
Potency is the fitted concentration of half-maximal effect.

Row | SMILES | Potency [1] | Potency [2] | Potency [3] | Potency [4] | activity (max response) [5] | Potency [6] | Potency [7] | Potency [5] | Potency [8] | Potency [9]
1 | O=C(O)c1cn(C2CC2)c2cc(N3CCNCC3)c(F)cc2c1=O | inactive | inactive | 16.6 µM (active) | 3.72 µM (active) | -3.87% and 6.05% | inactive |  |  |  | 
2 | COc1ccc(-c2cc3c(C)nc(N)nc3n(C3CCC(OCCO)CC3)c2=O)cn1 (stereo unspecified) | 0.105 µM (active) | 206 nM (active) and 417 nM (active) | 0.833 µM (active) | 1.87 µM (active) |  | 0.501 µM (active) | 0.469 µM (active) | 1.12 µM (active) |  | 
3 | CN1CCCC(n2nc(Cc3ccc(Cl)cc3)c3ccccc3c2=O)CC1 (stereo unspecified) | 10.6 µM (active) | 26.6 µM (active) |  | inactive |  | 18.4 µM (active) | inactive |  |  | 
4 | CCN(CC)CCCCNc1ncc2cc(-c3cc(OC)cc(OC)c3)c(NC(=O)NC(C)(C)C)nc2n1 | 5.8 µM (active) and 8.33 µM (active) | 5.8 µM (active) and 9.34 µM (active) |  |  |  |  | 16.6 µM (active) |  |  | 
5 | CC(C)n1nc(-c2ccc3oc(N)nc3c2)c2c(N)ncnc21 | 36.6 nM (active) and 29.5 nM (active) | 73.1 nM (active) and 46.8 nM (active) | 0.0332 µM (active) | 0.469 µM (active) |  | 0.0708 µM (active) | 0.0469 µM (active) | 0.1 µM (active) |  | 
6 | Nc1nc(=S)c2[nH]cnc2[nH]1 | 0.934 µM (active) | 1.05 µM (active) |  |  |  | 731 nM (active) and 1.12 µM (active) |  |  | 14.8 µM (active) | 20.9 µM (active)
7 | CN1CCc2c(c3ccccc3n2Cc2ccc(C(=O)NO)cc2)C1 | 26.3 µM (active) | 14.8 µM (active) |  |  |  | 28.2 µM (active) |  |  | inactive | 13.2 µM (active)
8 | CNC(=O)c1ccccc1Nc1nc(Nc2ccc(N3CCOCC3)cc2OC)ncc1Cl | 184 nM (active) and 132 nM (active) | 326 nM (active) and 296 nM (active) | 2.09 µM (active) |  |  |  | 1.87 µM (active) | 5.62 µM (active) |  | 
9 | NC(=NCc1ccccc1)NC(=O)c1nc(Cl)c(N)nc1N | 3.32 µM (active) | 5.25 µM (active) | inactive | 14.8 µM (active) |  |  |  |  |  | 
10 | Oc1ccc(C2CCN(c3ccnc4ccccc34)CC2)cc1O | 2.09 µM (active) | 1.86 µM (active) |  |  |  | inactive | 11.8 µM (active) |  |  | 
11 | CN(C)c1nc(Cc2ccc(NC(=O)c3ccc4ccccc4c3)cc2)nc(Cl)c1CC(=O)O | inactive | inactive | inactive | inactive |  |  | inactive |  | 5.26 µM (active) | 2.96 µM (active)
12 | c1ccc(-c2oc3ncnc(NC[C@@H]4CCCO4)c3c2-c2ccccc2)cc1 | 9.2 µM (active) | 13 µM (active) | inactive |  | -50.5% |  |  |  |  | 
13 | C=CC(=O)Nc1cccc(Sc2nc(Nc3ccc(N4CCN(C)CC4)cc3)ncc2Cl)c1 | 580 nM (active) and 590 nM (active) | 580 nM (active) and 742 nM (active) | 23.5 µM (active) | 16.6 µM (active) |  | 3.16 µM (active) |  |  |  | 
14 | Cc1ccc2nc(NC(=O)CSc3nc4c(c(=O)n3-c3ccccc3)SCC4)sc2c1 | inactive | inactive |  | 20.9 µM (active) | -6.8% | inactive | 16.6 µM (active) |  |  | 
15 | CN(c1ncccc1CNc1nc(Nc2ccc3c(c2)CC(=O)N3)ncc1C(F)(F)F)S(C)(=O)=O | 0.366 µM (active) | 0.731 µM (active) | 2.96 µM (active) | 1.05 µM (active) |  |  | 2.64 µM (active) | 31.6 µM (active) |  | 
16 | Cc1c(NC(=O)OC[C@@H]2COCCN2)cn2ncnc(Nc3ccc4c(cnn4Cc4cccc(F)c4)c3)c12 | 10.3 µM (active) and 13.2 µM (active) | 8.2 µM (active) and 11.8 µM (active) | 9.35 µM (active) | 10.5 µM (active) |  | 31.6 µM (active) | 9.35 µM (active) | 15.8 µM (active) |  | 
17 | CCOc1ccn(-c2ccc(F)cc2)c(=O)c1C(=O)Nc1ccc(Oc2ccnc(N)c2Cl)c(F)c1 | 366 nM (active) and 525 nM (active) | 580 nM (active) and 1.05 µM (active) | 1.48 µM (active) | 2.09 µM (active) |  | 14.1 µM (active) | 3.32 µM (active) |  |  | 
18 | COc1cc(C(=O)N2CCC(N3CCN(C)CC3)CC2)ccc1Nc1ncc2c(n1)N(C)c1ccccc1C(=O)N2C | 461 nM (active) and 1.32 µM (active) | 651 nM (active) and 1.18 µM (active) | 3.72 µM (active) |  |  | 12.6 µM (active) |  |  |  | 

From PubChem BioAssay (NCATS)
